Residue numbers refer to the chain shown, from its start.
Legend:
Experiment in all cases: yeast three-hybrid, YBZ-1, SC-Leu-His + 0.5 mM 3-AT, 4 days
Conditions in all cases: tags: N-Gal4 AD-HA kept; label: inside an RPR1-promoter hybrid RNA with tandem MS2 sites; ssRNA
PUM1 PUF domain R1-GRR = PUM1 PUF domain R1-GRR (Homo sapiens, UniProt Q14671 828-1176, S863G;Q867R)
Method in brief: (§1)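 Sequencing with Illumina followed PCR amplification of the repeat regions from transformants grown four days on SC-Leu (input) or SC-Leu-His + 0.5 mM 3-AT (selection). The transformants were strain YBZ-1 with a LexA–MS2 coat fusion and a HIS3 reporter, carrying Pumilio-1 PUF domain libraries and matching RNA elements. The interaction score is the log change in variant frequency from input to selection, computed in log2 with a pseudocount of 1 for absent variants.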

PUM1 PUF domain R1-NIG = PUM1 PUF domain R1-NIG (Homo sapiens, UniProt Q14671 828-1176, S863N;R864I;Q867G)
Method in brief: as §1

PUM1 PUF domain R6-SWK = target: T1, PUM1 PUF domain R6-SWK (Homo sapiens, UniProt Q14671 828-1176, N1043S;Y1044W;Q1047K)
T1 sequence: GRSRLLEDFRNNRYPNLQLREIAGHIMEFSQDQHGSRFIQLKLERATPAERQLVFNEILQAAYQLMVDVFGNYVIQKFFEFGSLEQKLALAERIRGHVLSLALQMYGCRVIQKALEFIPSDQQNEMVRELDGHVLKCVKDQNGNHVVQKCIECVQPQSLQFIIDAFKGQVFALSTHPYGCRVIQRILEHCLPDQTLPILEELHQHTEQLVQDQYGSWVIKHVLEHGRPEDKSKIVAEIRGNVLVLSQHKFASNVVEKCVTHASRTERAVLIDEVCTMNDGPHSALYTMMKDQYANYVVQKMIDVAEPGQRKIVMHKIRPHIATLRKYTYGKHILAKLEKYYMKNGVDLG
Method in brief: as §1

PUM1 PUF domain R6-RHR = target: T2, PUM1 PUF domain R6-RHR (Homo sapiens, UniProt Q14671 828-1176, N1043R;Y1044H;Q1047R)
T2 sequence: T1 sequence with S216R, W217H, K220R
Method in brief: as §1

PUM1 PUF domain R3-SPS = PUM1 PUF domain R3-SPS (Homo sapiens, UniProt Q14671 828-1176, C935S;R936P;Q939S)
Method in brief: as §1

PUM1 PUF domain R3-LFV = PUM1 PUF domain R3-LFV (Homo sapiens, UniProt Q14671 828-1176, C935L;R936F;Q939V)
Method in brief: as §1

PUM1 PUF domain R3-LRS = PUM1 PUF domain R3-LRS (Homo sapiens, UniProt Q14671 828-1176, C935L;Q939S)
Method in brief: as §1

PUM1 PUF domain R5-FRD = PUM1 PUF domain R5-FRD (Homo sapiens, UniProt Q14671 828-1176, C1007F;Q1011D)
Method in brief: as §1

PUM1 PUF domain R8-RRI = PUM1 PUF domain R8-RRI (Homo sapiens, UniProt Q14671 828-1176, N1122R;Y1123R;Q1126I)
Method in brief: as §1

PUM1 PUF domain R8-HYL = PUM1 PUF domain R8-HYL (Homo sapiens, UniProt Q14671 828-1176, N1122H;Q1126L)
Method in brief: as §1

Question: “GGCUAGAACUAGUGGAUCCCCCGGCGCCCGGCGGCUCGAGCCCGGGUAAGUGUAAAUCGUCUGCAUGCCGCCGGGCGCCAUGCCUGCAGGUCGACUCUAGAAAACAUG” was tested. Which binding signal (PUM1 PUF domain R1-GRR) did it give?
Answer: 3.99 log2 enrichment (interaction score)

Question: Which binding signal (PUM1 PUF domain R1-NIG) does the source give for “GGCUAGAACUAGUGGAUCCCCCGGCGCCCGGCGGCUCGAGCCCGGGUAAGUGUAAAUUGUCUGCAUGCCGCCGGGCGCCAUGCCUGCAGGUCGACUCUAGAAAACAUG” here?
Answer: 3.06 log2 enrichment (interaction score)

Question: What about the binding signal (PUM1 PUF domain R1-GRR) of the same sequence?
Answer: 2.59 log2 enrichment (interaction score)

Question: “GGCUAGAACUAGUGGAUCCCCCGGCGCCCGGCGGCUCGAGCCCGGGUAAGUGAAAAUAGUCUGCAUGCCGCCGGGCGCCAUGCCUGCAGGUCGACUCUAGAAAACAUG” was tested. Which binding signal (PUM1 PUF domain R6-SWK) did it give?
Answer: 1.25 log2 enrichment (interaction score)

Question: What about the binding signal (PUM1 PUF domain R6-RHR) of the same sequence?
Answer: 1.86 log2 enrichment (interaction score)

Question: Which binding signal (PUM1 PUF domain R3-SPS) does the source give for “GGCUAGAACUAGUGGAUCCCCCGGCGCCCGGCGGCUCGAGCCCGGGUAAGUGUAAUUAGUCUGCAUGCCGCCGGGCGCCAUGCCUGCAGGUCGACUCUAGAAAACAUG” here?
Answer: 1.47 log2 enrichment (interaction score)

Question: And the binding signal (PUM1 PUF domain R3-LFV)?
Answer: 4.09 log2 enrichment (interaction score)

Question: What about the binding signal (PUM1 PUF domain R3-LRS) of the same sequence?
Answer: 1.26 log2 enrichment (interaction score)

Question: “GGCUAGAACUAGUGGAUCCCCCGGCGCCCGGCGGCUCGAGCCCGGGUAAGUGUCAAUAGUCUGCAUGCCGCCGGGCGCCAUGCCUGCAGGUCGACUCUAGAAAACAUG” was tested. Which binding signal (PUM1 PUF domain R5-FRD) did it give?
Answer: 2.84 log2 enrichment (interaction score)

Question: How did the binding signal (PUM1 PUF domain R8-RRI) turn out when “GGCUAGAACUAGUGGAUCCCCCGGCGCCCGGCGGCUCGAGCCCGGGUAAGCGUAAAUAGUCUGCAUGCCGCCGGGCGCCAUGCCUGCAGGUCGACUCUAGAAAACAUG” was run?
Answer: 2.58 log2 enrichment (interaction score)

Question: And the binding signal (PUM1 PUF domain R8-HYL)?
Answer: 2.26 log2 enrichment (interaction score)

Question: Which binding signal (PUM1 PUF domain R3-LFV) does the source give for “GGCUAGAACUAGUGGAUCCCCCGGCGCCCGGCGGCUCGAGCCCGGGUAAGUGUAAGUAGUCUGCAUGCCGCCGGGCGCCAUGCCUGCAGGUCGACUCUAGAAAACAUG” here?
Answer: 5.59 log2 enrichment (interaction score)

Question: And the binding signal (PUM1 PUF domain R3-LRS)?
Answer: 4.15 log2 enrichment (interaction score)

Question: Which binding signal (PUM1 PUF domain R6-SWK) does the source give for “GGCUAGAACUAGUGGAUCCCCCGGCGCCCGGCGGCUCGAGCCCGGGUAAGUGUAAAUAGUCUGCAUGCCGCCGGGCGCCAUGCCUGCAGGUCGACUCUAGAAAACAUG” here?
Answer: 6.97 log2 enrichment (interaction score)

Question: And the binding signal (PUM1 PUF domain R3-SPS)?
Answer: 3.13 log2 enrichment (interaction score)

Question: And the binding signal (PUM1 PUF domain R5-FRD)?
Answer: 1.06 log2 enrichment (interaction score)

Question: And the binding signal (PUM1 PUF domain R8-RRI)?
Answer: 1.24 log2 enrichment (interaction score)

Question: And the binding signal (PUM1 PUF domain R3-LFV)?
Answer: 3.48 log2 enrichment (interaction score)

Question: What about the binding signal (PUM1 PUF domain R6-RHR) of the same sequence?
Answer: 3.36 log2 enrichment (interaction score)

Question: “GGCUAGAACUAGUGGAUCCCCCGGCGCCCGGCGGCUCGAGCCCGGGUAAGUGUAAAUGGUCUGCAUGCCGCCGGGCGCCAUGCCUGCAGGUCGACUCUAGAAAACAUG” was tested. Which binding signal (PUM1 PUF domain R1-GRR) did it give?
Answer: 1.78 log2 enrichment (interaction score)

Question: With “GGCUAGAACUAGUGGAUCCCCCGGCGCCCGGCGGCUCGAGCCCGGGUAAGUGUAACUAGUCUGCAUGCCGCCGGGCGCCAUGCCUGCAGGUCGACUCUAGAAAACAUG” as the sequence, how does the binding signal (PUM1 PUF domain R3-LFV) read?
Answer: 2.66 log2 enrichment (interaction score)
